# Shown is part of a subset that was picked to be rich in the strongest signals.
# Columns and labels:
# Test in all cases: glycan array binding signal (z-score within array); higher = stronger binding
# Conditions in all cases: glycan notation: IUPAC condensed, linker removed
# [1] = biological target: Fuc(a1-2)Gal(b1-3)[Fuc(a1-4)]GlcNAc(b1-2)Man(a1-3)[Fuc(a1-2)Gal(b1-3)[Fuc(a1-4)]GlcNAc(b1-2)Man(a1-6)]Man(b1-4)GlcNAc(b1-4)[Fuc(a1-6)]GlcNAc(b1-4)[Fuc(a1-6)]GlcNAc
# Procedure, shortened: (§1)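 The binding signal is a Z-score computed within each array and averaged over linkers. Arrays of the same protein sequence at different concentrations or buffers were also averaged together. Data originate from 3228 arrays in the Consortium for Functional Glycomics database, kept only where the protein sequence was available.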
# [2] = biological target: Fuc(a1-2)Gal(b1-3)[Fuc(a1-4)]GlcNAc(b1-3)[Gal(b1-4)GlcNAc(b1-6)]Gal(b1-4)Glc
# Procedure, shortened: as §1
# [3] = biological target: Fuc(a1-2)Gal(b1-4)Fuc(a1-3)]GlcNAc(b1-2)Man(a1-3)[Fuc(a1-2)Gal(b1-4)[Fuc(a1-3)]GlcNAc(b1-2)Man(a1-6)]Man(b1-4)GlcNAc(b1-4)GlcNAc
# Procedure, shortened: as §1
# [4] = biological target: Fuc(a1-2)Gal(b1-4)[Fuc(a1-3)]GlcNAc(b1-3)Gal(b1-4)[Fuc(a1-3)]GlcNAc
# Procedure, shortened: as §1
# [5] = biological target: Fuc(a1-2)[Gal(a1-3)]Gal(b1-3)GlcNAc(b1-2)Man(a1-3)[Fuc(a1-2)[Gal(a1-3)]Gal(b1-3)GlcNAc(b1-2)Man(a1-6)]Man(b1-4)GlcNAc(b1-4)[Fuc(a1-6)]GlcNAc
# Procedure, shortened: as §1
# [6] = biological target: Fuc(a1-2)[Gal(a1-3)]Gal(b1-4)GlcNAc(b1-3)[Fuc(a1-2)[Gal(a1-3)]Gal(b1-4)GlcNAc(b1-6)]GalNAc
# Procedure, shortened: as §1
# [7] = biological target: Fuc(a1-2)[GalNAc(a1-3)]Gal(b1-3)GalNAc(b1-3)Gal(a1-4)Gal(b1-4)Glc
# Procedure, shortened: as §1
# [8] = biological target: Fuc(a1-2)[GalNAc(b1-3)]Gal
# Procedure, shortened: as §1
# [9] = biological target: Fuc(a1-3)[Gal(b1-4)]GlcNAc(b1-3)Gal(b1-4)[Fuc(a1-3)]GlcNAc
# Procedure, shortened: as §1
# Fuc(b1-3)GlcNAc = biological target: Fuc(b1-3)GlcNAc
# Procedure, shortened: as §1
# [10] = biological target: Gal(a1-3)Gal(b1-3)[Fuc(a1-4)]GlcNAc(b1-2)Man(a1-3)[Gal(a1-3)Gal(b1-3)[Fuc(a1-4)]GlcNAc(b1-2)Man(a1-6)]Man(b1-4)GlcNAc(b1-4)GlcNAc
# Procedure, shortened: as §1
# [11] = biological target: Gal(a1-3)[Gal(a1-4)]Gal(b1-4)GlcNAc
# Procedure, shortened: as §1
# [12] = biological target: Gal(b1-3)GlcNAc(b1-3)Gal(b1-4)GlcNAc(b1-2)Man(a1-3)[Gal(b1-3)GlcNAc(b1-3)Gal(b1-4)GlcNAc(b1-2)Man(a1-6)]Man(b1-4)GlcNAc(b1-4)GlcNAc
# Procedure, shortened: as §1
# [13] = biological target: Gal(b1-3)[Fuc(a1-4)]GlcNAc(b1-2)Man(a1-3)[Gal(b1-3)[Fuc(a1-4)]GlcNAc(b1-2)Man(a1-6)]Man(b1-4)GlcNAc(b1-4)[Fuc(a1-6)]GlcNAc
# Procedure, shortened: as §1
# [14] = biological target: Gal(b1-3)[GlcNAc(b1-6)]GalNAc
# Procedure, shortened: as §1
# [15] = biological target: Gal(b1-4)GalNAc(a1-3)[Fuc(a1-2)]Gal(b1-4)GlcNAc
# Procedure, shortened: as §1
# [16] = biological target: Gal(b1-4)GlcNAc(b1-2)Man(a1-3)[Gal(b1-4)GlcNAc(b1-2)Man(a1-6)]Man(b1-4)GlcNAc(b1-4)[Fuc(a1-6)]GlcNAc
# Procedure, shortened: as §1
# [17] = biological target: Gal(b1-4)GlcNAc(b1-2)[Gal(b1-4)GlcNAc(b1-6)]Man(a1-6)[Gal(b1-4)GlcNAc(b1-2)Man(a1-3)]Man(b1-4)GlcNAc(b1-4)[Fuc(a1-6)]GlcNAc
# Procedure, shortened: as §1
# [18] = biological target: Gal(b1-4)GlcNAc(b1-3)Gal(b1-4)GlcNAc
# Procedure, shortened: as §1
# [19] = biological target: Gal(b1-4)GlcNAc(b1-3)Gal(b1-4)GlcNAc(b1-2)Man(a1-3)[Gal(b1-4)GlcNAc(b1-3)Gal(b1-4)GlcNAc(b1-2)Man(a1-6)]Man(b1-4)GlcNAc(b1-4)GlcNAc
# Procedure, shortened: as §1
# [20] = biological target: Gal(b1-4)GlcNAc(b1-3)Gal(b1-4)GlcNAc(b1-3)Gal(b1-4)GlcNAc(b1-3)Gal(b1-4)GlcNAc(b1-3)Gal(b1-4)GlcNAc(b1-3)Gal(b1-4)GlcNAc(b1-2)Man(a1-3)[Gal(b1-4)GlcNAc(b1-3)Gal(b1-4)GlcNAc(b1-3)Gal(b1-4)GlcNAc(b1-3)Gal(b1-4)GlcNAc(b1-3)Gal(b1-4)GlcNAc(b1-3)Gal(b1-4)GlcNAc(b1-2)Man(a1-6)]Man(b1-4)GlcNAc(b1-4)GlcNAc
# Procedure, shortened: as §1
# [21] = biological target: Gal(b1-4)GlcNAc(b1-3)Gal(b1-4)GlcNAc(b1-3)[Gal(b1-4)GlcNAc(b1-3)Gal(b1-4)GlcNAc(b1-6)]GalNAc
# Procedure, shortened: as §1
# [22] = biological target: Gal(b1-4)GlcNAc(b1-3)GalNAc
# Procedure, shortened: as §1
# Gal3S6S(b1-4)GlcNAc6S = biological target: Gal3S6S(b1-4)GlcNAc6S
# Procedure, shortened: as §1
# GalNAc(a1-3)GalNAc = biological target: GalNAc(a1-3)GalNAc
# Procedure, shortened: as §1
# GalNAc3S(b1-4)GlcNAc3S = biological target: GalNAc3S(b1-4)GlcNAc3S
# Procedure, shortened: as §1
# GalNAc4S6S(b1-4)GlcNAc = biological target: GalNAc4S6S(b1-4)GlcNAc
# Procedure, shortened: as §1
# Glc(a1-6)Glc(a1-6)Glc = biological target: Glc(a1-6)Glc(a1-6)Glc
# Procedure, shortened: as §1
# GlcA(b1-6)Gal = biological target: GlcA(b1-6)Gal
# Procedure, shortened: as §1
# [23] = biological target: GlcA3S(b1-3)Gal(b1-4)GlcNAc(b1-3)Gal(b1-4)Glc
# Procedure, shortened: as §1
# [24] = biological target: GlcNAc(a1-4)Gal(b1-4)GlcNAc(b1-3)Gal(b1-4)GlcNAc
# Procedure, shortened: as §1
# [25] = biological target: GlcNAc(b1-3)Gal(b1-4)GlcNAc
# Procedure, shortened: as §1
# [26] = biological target: GlcNAc(b1-3)Gal(b1-4)GlcNAc(b1-2)Man(a1-3)[GlcNAc(b1-3)Gal(b1-4)GlcNAc(b1-2)Man(a1-6)]Man(b1-4)GlcNAc(b1-4)[Fuc(a1-6)]GlcNAc
# Procedure, shortened: as §1
# [27] = biological target: GlcNAc(b1-3)Gal(b1-4)GlcNAc(b1-3)Gal(b1-4)GlcNAc(b1-2)Man(a1-3)[GlcNAc(b1-3)Gal(b1-4)GlcNAc(b1-3)Gal(b1-4)GlcNAc(b1-2)Man(a1-6)]Man(b1-4)GlcNAc(b1-4)GlcNAc
# Procedure, shortened: as §1
# [28] = biological target: GlcNAc(b1-3)Gal(b1-4)GlcNAc(b1-3)Gal(b1-4)GlcNAc(b1-3)Gal(b1-4)GlcNAc(b1-2)Man(a1-3)[GlcNAc(b1-3)Gal(b1-4)GlcNAc(b1-3)Gal(b1-4)GlcNAc(b1-3)Gal(b1-4)GlcNAc(b1-2)Man(a1-6)]Man(b1-4)GlcNAc(b1-4)[Fuc(a1-6)]GlcNAc
# Procedure, shortened: as §1
# Kdn(a2-3)Gal(b1-4)GlcNAc = biological target: Kdn(a2-3)Gal(b1-4)GlcNAc
# Procedure, shortened: as §1
# Neu5Ac(a2-3)Gal = biological target: Neu5Ac(a2-3)Gal
# Procedure, shortened: as §1
# [29] = biological target: Neu5Ac(a2-3)Gal(b1-3)GalNAc(b1-3)Gal(a1-4)Gal(b1-4)Glc
# Procedure, shortened: as §1
# [30] = biological target: Neu5Ac(a2-3)Gal(b1-3)GlcNAc(b1-3)Gal(b1-4)GlcNAc
# Procedure, shortened: as §1
# [31] = biological target: Neu5Ac(a2-3)Gal(b1-3)GlcNAc(b1-6)GalNAc
# Procedure, shortened: as §1
# [32] = biological target: Neu5Ac(a2-3)Gal(b1-4)GlcNAc(b1-3)Gal(b1-4)GlcNAc(b1-3)GalNAc
# Procedure, shortened: as §1
# [33] = biological target: Neu5Ac(a2-3)Gal(b1-4)[Fuc(a1-3)]GlcNAc
# Procedure, shortened: as §1
# [34] = biological target: Neu5Ac(a2-3)Gal(b1-4)[Fuc(a1-3)]GlcNAc(b1-3)Gal(b1-4)[Fuc(a1-3)]GlcNAc(b1-3)Gal(b1-4)[Fuc(a1-3)]GlcNAc
# Procedure, shortened: as §1
# [35] = biological target: Neu5Ac(a2-3)Gal(b1-4)[Fuc(a1-3)]GlcNAc(b1-3)GalNAc
# Procedure, shortened: as §1
# [36] = biological target: Neu5Ac(a2-3)[Neu5Ac(a2-6)]GalNAc
# Procedure, shortened: as §1
# [37] = biological target: Neu5Ac(a2-6)Gal(b1-4)GlcNAc(b1-2)Man
# Procedure, shortened: as §1
# [38] = biological target: Neu5Ac(a2-6)Gal(b1-4)GlcNAc(b1-2)Man(a1-3)[Gal(b1-4)GlcNAc(b1-2)Man(a1-6)]Man(b1-4)GlcNAc(b1-4)GlcNAc
# Procedure, shortened: as §1
# [39] = biological target: Neu5Ac(a2-8)Neu5Ac(a2-3)Gal(b1-3)GalNAc(b1-4)[Neu5Ac(a2-3)]Gal(b1-4)Glc
# Procedure, shortened: as §1
# [40] = biological target: Neu5Ac(a2-8)Neu5Ac(a2-3)[Gal(b1-3)GalNAc(b1-4)]Gal(b1-4)Glc
# Procedure, shortened: as §1
# [41] = biological target: Neu5Ac(a2-8)Neu5Ac(a2-8)Neu5Ac(a2-8)Neu5Ac(a2-3)[GalNAc(b1-4)]Gal(b1-4)Glc
# Procedure, shortened: as §1
binder,measurement,setting,value
"XTP3-B-MRH1 (Homo sapiens), Q96DZ1 (protein) LLEPLFKQSSCSYRIESYWTYEVCHGKHIRQYHEEKETGQKINIHEYYLGNMLAKNLLFEKEREAEEKEKSNEIPTKNIEGQMTPYYPVGMGNGTPCSLKQNRPRSSTVMYICHPESKHEILSVAEVTTCEYEVVILTPLLCSHPKYRFRA",glycan array binding signal (z-score),[1],0.479
same,glycan array binding signal (z-score),[2],0.735
same,glycan array binding signal (z-score),[3],3.43
same,glycan array binding signal (z-score),[4],0.249
same,glycan array binding signal (z-score),[5],-0.029
same,glycan array binding signal (z-score),[6],0.358
same,glycan array binding signal (z-score),[7],-0.49
same,glycan array binding signal (z-score),[8],-1.01
same,glycan array binding signal (z-score),[9],4.25
same,glycan array binding signal (z-score),Fuc(b1-3)GlcNAc,0.382
same,glycan array binding signal (z-score),[10],-0.237
same,glycan array binding signal (z-score),[11],-0.853
same,glycan array binding signal (z-score),[12],0.941
same,glycan array binding signal (z-score),[13],-0.731
same,glycan array binding signal (z-score),[14],-0.389
same,glycan array binding signal (z-score),[15],-0.41
same,glycan array binding signal (z-score),[16],-0.184
same,glycan array binding signal (z-score),[17],1.61
same,glycan array binding signal (z-score),[18],2.97
same,glycan array binding signal (z-score),[19],3.79
same,glycan array binding signal (z-score),[20],0.082
same,glycan array binding signal (z-score),[21],1.07
same,glycan array binding signal (z-score),[22],-0.205
same,glycan array binding signal (z-score),Gal3S6S(b1-4)GlcNAc6S,-0.392
same,glycan array binding signal (z-score),GalNAc(a1-3)GalNAc,3.12
same,glycan array binding signal (z-score),GalNAc3S(b1-4)GlcNAc3S,3.07
same,glycan array binding signal (z-score),GalNAc4S6S(b1-4)GlcNAc,-0.682
same,glycan array binding signal (z-score),Glc(a1-6)Glc(a1-6)Glc,-0.837
same,glycan array binding signal (z-score),GlcA(b1-6)Gal,0.841
same,glycan array binding signal (z-score),[23],-0.47
same,glycan array binding signal (z-score),[24],-0.549
same,glycan array binding signal (z-score),[25],-0.824
same,glycan array binding signal (z-score),[26],-0.235
same,glycan array binding signal (z-score),[27],2.48
same,glycan array binding signal (z-score),[28],4.18
same,glycan array binding signal (z-score),Kdn(a2-3)Gal(b1-4)GlcNAc,-0.086
same,glycan array binding signal (z-score),Neu5Ac(a2-3)Gal,-0.797
same,glycan array binding signal (z-score),[29],-0.636
same,glycan array binding signal (z-score),[30],0.189
same,glycan array binding signal (z-score),[31],-0.811
same,glycan array binding signal (z-score),[32],3.41
same,glycan array binding signal (z-score),[33],-0.083
same,glycan array binding signal (z-score),[34],-0.381
same,glycan array binding signal (z-score),[35],2.68
same,glycan array binding signal (z-score),[36],0.205
same,glycan array binding signal (z-score),[37],1.44
same,glycan array binding signal (z-score),[38],-0.887
same,glycan array binding signal (z-score),[39],-1.01
same,glycan array binding signal (z-score),[40],2.49
same,glycan array binding signal (z-score),[41],1.37

# From the supplement of paper PMC8728848
